Experimental data as given in PubChem BioAssay (NCATS).
Inconclusive results are not listed. Unmarked numbers belong to inactive results. Calls follow the shape of the dose curve; as a rule, active = well fitted inhibition curve with a large enough effect; inconclusive = small, poorly fitted or top-dose-only effect; inactive = no such curve, though single readings can be large or run the other way.

biological target: Retinaldehyde dehydrogenase 3 (Homo sapiens) (UniProt P47895); test: qHTS for Inhibitors of the Aldehyde Dehydrogenase Family (ALDH1A3) Primary screen (AID 2061315); details: ALDH inhibition qHTS; series mostly up to 56 µM; activity change, negative = inhibition: at the top concentration;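 also: plate controls were DMSO vehicle for no effect and reference inhibitor for full effect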

Going from `CC(=O)O[C@H]1CC[C@H](C)[C@@]2(C)[C@H](OC(C)=O)c3c(C)coc3C(=O)[C@H]12` to `C=C1CCC(OC(C)=O)C2(C)CC3OC(=O)C(C)=C3CC12` (stereo not given), the “activity change, negative = inhibition” value falls from -2.94% to -10%.

Going from `CCOc1ccc(S(=O)(=O)N2CCCCCC2)c2ccccc12` to `O=C1CC[C@H](C(=O)N2CCCCC2)N1`, the “activity change, negative = inhibition” value falls from 2.63% to -2.9%.

Going from `O=C(NCc1ccccc1-c1ccccc1C(=O)NCCc1ccccn1)OCc1ccccc1` to `CC(C)C1C(OC(=O)/C=C/c2ccccc2)CC2(C)OC2CCC2(C)OC2C1O` (stereo not given), the “activity change, negative = inhibition” value rises from 2.11% to 11.8%.

In the case of `CC(=O)C1(C)CCC2C3C=C(C)C4=CC(=O)CCC4(C)C3CCC21C` (stereo not given), the “activity change, negative = inhibition” value is reported as -3.52%.

Going from `CC(=O)O[C@H]1CC(C)(C)CC2[C@@]13[C@H](O)C[C@]1(C)[C@@]2(CCC2[C@@]4(C)CC[C@H](O[C@@H]5OC[C@H](O[C@@H]6O[C@H](CO)[C@@H](O)[C@H](O)[C@H]6O[C@@H]6OC[C@@H](O)[C@H](O)[C@H]6O)[C@H](O)[C@H]5O[C@@H]5O[C@H](CO)[C@@H](O)[C@H](O)[C@H]5O)C(C)(C)C4CC[C@]21C)O[C@@H]3O` (stereo not given in full) to `CC(=O)O[C@@H]1[C@@H](OC(=O)/C=C/c2ccccc2)[C@@H](OC(C)=O)[C@H](O[C@H]2[C@@H]3C=CO[C@@H](O[C@@H]4O[C@H](CO)[C@@H](O)[C@H](O)[C@H]4O)[C@@H]3[C@@]3(CO)O[C@@H]23)O[C@H]1C`, the “activity change, negative = inhibition” value rises from -1.69% [at 16.9 µM] to 1.24% [at 16.9 µM].

With `CC(=O)O[C@@H]1[C@H](O[C@@H]2O[C@@H](CO)[C@H](O)[C@H]2O)[C@@H](O[C@@H]2O[C@@H](C)[C@H](O[C@@H]3OC[C@@H](O)[C@H](O)[C@H]3O)[C@@H](O)[C@H]2O)[C@H](OC(=O)[C@]23CCC(C)(C)C[C@H]2C2=CCC4[C@@]5(C)CC[C@H](O[C@@H]6O[C@H](C(=O)O)[C@@H](O)[C@H](O)[C@H]6O[C@@H]6O[C@H](CO)[C@H](O)[C@H](O)[C@H]6O)[C@@](C)(C=O)C5CC[C@@]4(C)[C@]2(C)C[C@H]3O)O[C@@H]1C` (stereo not given in full) the activity change, negative = inhibition was -1.8% [at 11.2 µM].
